Rows were chosen to be rich in hits. Some 1.5% of all compounds tested hit in one or more screens of this group.
PrPC TRFRET – inhibitors of human cell surface prion protein PrPC; P04156; TR-FRET read-out; inhibition, % at 13.8 µM; 370,000 compounds, 0.43% hits; AID 720596; in the data active = inhibition above about 24%
TcdB inh – TcdB glycohydrolase inhibition | P18177 | TcdB glycohydrolase enzymatic assay, plate reader | inhibition, % at 9.99 µM | 350,000 compounds, 0.24% hits | AID 652162; in the data active = inhibition above about 10%
Target sequence (P18177 whole entry, looked up): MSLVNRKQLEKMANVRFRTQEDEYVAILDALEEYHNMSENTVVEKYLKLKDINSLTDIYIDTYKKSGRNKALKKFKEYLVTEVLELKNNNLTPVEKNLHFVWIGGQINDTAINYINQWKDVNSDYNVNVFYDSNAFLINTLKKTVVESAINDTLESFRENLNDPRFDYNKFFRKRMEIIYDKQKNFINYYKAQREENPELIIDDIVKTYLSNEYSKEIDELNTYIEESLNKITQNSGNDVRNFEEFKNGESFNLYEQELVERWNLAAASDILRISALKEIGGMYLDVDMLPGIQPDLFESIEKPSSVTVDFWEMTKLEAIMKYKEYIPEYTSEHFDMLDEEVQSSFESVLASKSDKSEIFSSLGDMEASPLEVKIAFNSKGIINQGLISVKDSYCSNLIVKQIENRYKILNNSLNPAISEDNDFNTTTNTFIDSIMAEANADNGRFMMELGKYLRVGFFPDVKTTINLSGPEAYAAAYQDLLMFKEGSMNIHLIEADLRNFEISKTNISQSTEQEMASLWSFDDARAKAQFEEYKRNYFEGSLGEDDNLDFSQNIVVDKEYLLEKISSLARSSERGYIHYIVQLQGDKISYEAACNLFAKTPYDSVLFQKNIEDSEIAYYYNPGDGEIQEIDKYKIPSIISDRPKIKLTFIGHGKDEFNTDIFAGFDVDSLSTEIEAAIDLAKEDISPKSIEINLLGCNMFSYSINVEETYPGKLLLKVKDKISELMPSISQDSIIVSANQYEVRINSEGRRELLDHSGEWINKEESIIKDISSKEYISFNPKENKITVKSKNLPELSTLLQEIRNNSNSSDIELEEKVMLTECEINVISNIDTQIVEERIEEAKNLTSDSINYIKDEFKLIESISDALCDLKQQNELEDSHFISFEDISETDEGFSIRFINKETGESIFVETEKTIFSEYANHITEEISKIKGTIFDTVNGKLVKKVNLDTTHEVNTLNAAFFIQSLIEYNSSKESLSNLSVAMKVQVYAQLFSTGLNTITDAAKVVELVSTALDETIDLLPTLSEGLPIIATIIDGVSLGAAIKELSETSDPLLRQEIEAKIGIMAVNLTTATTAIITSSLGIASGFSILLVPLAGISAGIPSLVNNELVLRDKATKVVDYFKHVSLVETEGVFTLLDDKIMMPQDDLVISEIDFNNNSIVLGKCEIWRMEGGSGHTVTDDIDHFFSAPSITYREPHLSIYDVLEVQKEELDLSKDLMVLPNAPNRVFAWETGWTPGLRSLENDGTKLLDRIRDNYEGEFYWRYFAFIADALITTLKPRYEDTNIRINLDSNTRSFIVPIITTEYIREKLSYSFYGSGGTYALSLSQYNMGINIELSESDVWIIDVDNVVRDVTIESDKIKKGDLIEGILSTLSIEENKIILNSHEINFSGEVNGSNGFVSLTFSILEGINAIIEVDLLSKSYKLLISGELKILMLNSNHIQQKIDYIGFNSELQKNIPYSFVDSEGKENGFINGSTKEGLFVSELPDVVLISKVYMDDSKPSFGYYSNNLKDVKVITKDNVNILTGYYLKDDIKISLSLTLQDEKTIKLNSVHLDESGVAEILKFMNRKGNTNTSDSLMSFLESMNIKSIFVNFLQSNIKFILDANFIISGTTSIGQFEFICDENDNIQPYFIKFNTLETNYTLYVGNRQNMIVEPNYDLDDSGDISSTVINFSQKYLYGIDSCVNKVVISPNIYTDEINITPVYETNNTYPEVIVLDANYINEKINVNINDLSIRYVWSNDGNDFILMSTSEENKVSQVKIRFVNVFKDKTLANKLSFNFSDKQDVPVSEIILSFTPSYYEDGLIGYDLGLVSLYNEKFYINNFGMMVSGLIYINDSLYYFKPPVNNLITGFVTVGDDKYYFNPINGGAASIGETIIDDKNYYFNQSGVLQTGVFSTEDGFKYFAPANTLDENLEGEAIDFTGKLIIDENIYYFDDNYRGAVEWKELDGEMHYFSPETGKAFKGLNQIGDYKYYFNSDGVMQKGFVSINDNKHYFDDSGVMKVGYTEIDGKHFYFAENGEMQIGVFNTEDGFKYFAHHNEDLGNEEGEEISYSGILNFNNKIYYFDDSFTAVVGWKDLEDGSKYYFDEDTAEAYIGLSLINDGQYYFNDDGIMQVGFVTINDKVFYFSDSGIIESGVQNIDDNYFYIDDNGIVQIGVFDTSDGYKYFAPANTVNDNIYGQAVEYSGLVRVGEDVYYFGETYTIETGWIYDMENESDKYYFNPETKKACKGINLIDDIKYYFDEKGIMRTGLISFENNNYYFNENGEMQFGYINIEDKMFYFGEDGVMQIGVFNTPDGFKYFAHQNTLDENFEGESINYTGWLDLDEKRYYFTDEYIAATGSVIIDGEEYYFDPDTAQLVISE
SSB-PriA inh – blocks PriA binding to SSB C-terminal tail; AlphaScreen SSBct-PriA binding, biotinylated peptide; inhibition, % at 33 µM; 430,000 compounds, 0.6% hits; AID 1272365; in the data active = inhibition mostly above about 37%, no sharp cut-off; inactive = mostly below about 20%
CCHFV vOTU inh – blocks the CCHF virus ovarian tumor domain protease | 370,000 compounds, 0.55% hits | CCHFV vOTU protease, Pep-AMC fluorescence | inhibition, % at 11.5 µM; in the data active = inhibition above about 30%
Vc quorum ag – inducers of Vibrio cholerae quorum light production without autoinducers. V. cholerae BH1578 lux reporter, luminescence, 6 h. activation, % at 18.7 µM. 350,000 compounds, 0.16% hits; in the data active = activation mostly above about 9.7%, no sharp cut-off
VHR inh abs – DUSP3 (human) phosphatase inhibition. P51452. recombinant VHR phosphatase, pNPP absorbance. inhibition, % at 13.3 µM. 290,000 compounds, 0.52% hits; in the data active = inhibition above about 50%
Numbers stand for hits; – = inactive; · = not tested or not shown.

SMILES	PrPC TRFRET	TcdB inh	SSB-PriA inh	CCHFV vOTU inh	Vc quorum ag	VHR inh abs
CCCc1c(-c2cccc(Cl)c2)ncn1Cc1cccc(-c2ccccc2)c1	–	–	·	–	·	·
O=C1N=c2ccccc2=C1c1sc(=S)n(-c2ccc(O)cc2)c1O	–	–	–	–	–	–
CCn1ccc(C(=O)N2CCN(c3nc4c(C)cccc4s3)CC2)n1	·	·	–	·	·	·
O=C(c1noc2c1CCCC2)N1CC[C@H](Oc2cccnn2)C1	·	·	–	·	·	·
Cc1cc(C(=O)N2CCC(Oc3cc(C)n(C)c(=O)c3)CC2)c(C)o1	·	·	–	·	·	·
Cc1ccc(-c2csc3nnc(SCc4ccc5c(c4)OCO5)n23)cc1	·	·	–	·	·	·
COc1ccc(C=NNc2cc(N3CCCC3)nc(N3CCCC3)n2)cc1	·	·	49	·	·	·
CCOC(=O)Nc1ccc2c(c1)N(C(=O)CCN(CC)CC)c1ccccc1CC2	–	–	–	–	–	50.2
Cn1c(SCC(=O)Nc2ccc3c(c2)OCO3)nc2cc(-c3ccccc3)sc2c1=O	·	·	–	·	·	·
Cc1nnc(C2CCCN(S(=O)(=O)c3ccc(Cl)cc3)C2)s1 (centres undefined)	·	·	–	·	·	·
O=C(CN1C(=O)COc2ccc(Cl)cc21)NCC1CCCO1 (centres undefined)	–	–	–	–	–	54
Cc1cc(O[C@H]2CCN(C(=O)CCc3ccc(Cl)c(F)c3)C2)cc(=O)o1	·	·	–	·	·	·
CCc1nnc(-c2ccc(NC(=O)c3cccc(OC)c3)cc2)o1	·	·	–	·	·	·
Cc1ccc(NC2CCCN(C(=O)CN3C(=O)CSC3=O)C2)cc1C (centres undefined)	–	–	–	–	–	53.3
Cn1cnnc1SCC(=O)NC1CCCCC1	–	15.0	–	–	–	–
Cc1ccc(-c2nc(N)sc2C)cc1	–	–	–	–	–	–
O=C(CSc1ccc(-c2ccccn2)nn1)Nc1cccc(F)c1	–	–	55	–	–	–
O=[N+]([O-])c1cc(Cl)ccc1Sc1cccc2cccnc12	–	–	–	–	–	–
Cn1c(-c2ccc(Br)cc2)cnc1SCc1ccccc1	·	·	67.0	·	·	·
COc1ccc(CNc2ccncc2)c(OC)c1OC	–	–	–	–	–	·
CCOc1ccc(NC(=O)CC(Cc2cc(C)cc(C)c2)C(=O)O)cc1 (centres undefined)	–	–	–	–	–	53.0
O=C(c1cccc(-n2cccn2)c1)N1CCCC(Cc2nc(C3CC3)no2)C1 (centres undefined)	·	·	–	·	·	·
CCN(Cc1cnc2ccccn12)C(=O)NCCOC	·	·	–	·	·	·
CC(=O)C1=C(C)Nc2ncnn2C1c1ccc(O)cc1 (centres undefined)	–	–	–	–	–	58
CC1CN(C(=O)c2cc3cc(F)ccc3[nH]2)CC(C)O1 (centres undefined)	–	–	–	–	–	53
SMILES	PrPC TRFRET	TcdB inh	SSB-PriA inh	CCHFV vOTU inh	Vc quorum ag	VHR inh abs
CCOc1cc(C=NNC(=S)Nc2ccccc2C(F)(F)F)ccc1OCC(=O)N1CCOCC1	·	·	–	·	·	·
COc1ccc(NC(=O)c2cc(-c3ccco3)on2)cc1OC	–	–	–	–	–	53
CC1=NCCc2c1[nH]c1cc(O)ccc21	–	42.2	–	–	–	·
Nc1cccc(Nc2ccccc2)c1	–	–	–	–	–	–
O=C(CSc1ncc(-c2ccc(Cl)c(Cl)c2)n1-c1ccc(OC(F)F)cc1)N1CCCC1	·	·	38	·	·	·
O=C1OCC/C1=C\c1ccc(O)cc1	–	20.5	–	–	–	–
Cn1c(=O)c(/C=C/c2ccccc2)nc2ccccc21	–	·	–	–	–	–
Cn1c(O)c(N=NC(=O)CNC(=O)c2ccccc2)c2ccccc21	–	–	–	–	–	53.3
COc1cccc2cc(C(=O)NCCC3CCCCN3S(=O)(=O)c3ccc(C)cc3)oc12 (centres undefined)	·	·	–	·	·	·
COc1ccc(-c2nc(C#N)c(N3CCN(C)CC3)o2)cc1	·	·	54.2	·	·	·
O=[N+]([O-])c1ccc(NN=Cc2ccc[nH]2)cc1	·	·	54.7	·	·	·
Cc1nc2ccccc2n1C1CC(=O)N(N(C)C)C1=O (centres undefined)	–	–	–	–	–	56.4
COc1ccc(-c2ccc(SCC(=O)NCc3ccc4c(c3)OCO4)nn2)cc1OC	–	–	–	–	–	–
COc1ccc(N2CCN(C(=O)c3cc4ccccc4o3)CC2)nn1	·	·	–	·	·	·
C=CCNC(=O)CC(=O)NN=Cc1ccc(F)cc1	·	·	–	·	·	·
Cc1ccc(NC(=O)NNC(=O)COc2ccc([N+](=O)[O-])cc2)cc1C	–	–	40	–	–	–
CNc1sc(C(=O)c2cccs2)c(N)c1-c1nc2ccccc2s1	–	·	53	–	–	–
OCCN(Cc1cccnc1)Cc1ccccn1	–	–	41.9	–	–	·
CC1(C)CNc2cc(N)ccc2S1	–	–	74	–	–	–

Bioassay records deposited in PubChem by several laboratories.
